Results: PubChem BioAssay (Tox21)
Values joined by “and” are separate entries in the source; they are usually repeats but may differ in a detail not shown here. Equal values may be shown once. Results filed as inconclusive are left out. The source holds several records for some structures; these can differ, active in one and inactive in another. Active and inactive are the calls of the source. Unless noted, calls follow the shape of the dose curve; as a rule, active = well fitted curve in the direction sought with a large enough effect in the repeat runs; inconclusive = weak or mixed curves; inactive = no such curve, though single readings can be large; an effect the other way counts as inactive or inconclusive. Starred links: 1 amine or outer side, 2 acyl side, 3 side chain; linkers in the order of their positions; H or OH if unused. Positions of bridges follow the written chain, without caps; N, C: chain ends. Non-standard residues stand in square brackets, D forms with d. Residues, ends and D or L forms follow the SMILES beside them. Chains are numbered I, II in the order given. Actinocin(9to1) = Cc1c2oc3c(C)ccc(C(=O)[*:1])c3nc-2c(C(=O)[*:2])c(N)c1=O; NMeV = CN[C@H](C(=O)O)C(C)C; Sar = CNCC(=O)O

Legend:
[1] = qHTS assay to identify small molecule antagonists of the estrogen receptor alpha (ER-alpha) signaling pathway using the BG1 cell line in the presence of 0.1 nM 17-beta-estradiol - cell viability counter screen (AID 1259241); details: VM7Luc4E2 (BG1) viability, CellTiter-Fluor protease, 22 h, 0.1 nM estradiol agonist added; series mostly up to 92.4 µM; also: nearly all actives have a fitted effect of over 40% in size; also: potency is read from the fitted curve at half-maximal effect
In short: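 VM7Luc4E2 cells (endogenous ER-alpha, 4×ERE-luciferase), hormone-starved 5 days in charcoal-stripped FBS, were treated with compounds plus 0.1 nM 17beta-estradiol for 22 hr at 37C; viability read in same wells as CellTiter-Fluor live-cell protease fluorescence.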

[2] = qHTS assay to identify small molecule antagonists of the androgen receptor (AR) signaling pathway using the MDA cell line in the presence of 0.5 nM R1881 - cell viability counter screen (AID 1259242); details: MDA-kb2 viability, CellTiter-Fluor protease fluorescence, 16 h; series mostly up to 92.4 µM; also: nearly all actives have a fitted effect of over 45% in size; also: potency is read from the fitted curve at half-maximal effect
In short: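 R1881 at 0.5 nM final stimulated MDA-kb2 cells during 16 hr compound treatment at 37C. Cytotoxicity read: CellTiter-Fluor fluorescence after 30 min.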

[3] = biological target: Estrogen receptor (Homo sapiens) (UniProt P03372); assay: qHTS assay to identify small molecule antagonists of the estrogen receptor alpha (ER-alpha) signaling pathway using the BG1 cell line in the presence of 0.1 nM 17-beta-estradiol (AID 1259244); details: VM7Luc4E2 (BG1) ERE-luciferase, antagonist mode, 0.1 nM E2, 22 h; series mostly up to 92.4 µM; also: nearly all actives have a fitted effect of over 50% in size; also: potency is read from the fitted curve at half-maximal effect
Chain of Estrogen receptor (Homo sapiens) (P03372 whole entry, looked up): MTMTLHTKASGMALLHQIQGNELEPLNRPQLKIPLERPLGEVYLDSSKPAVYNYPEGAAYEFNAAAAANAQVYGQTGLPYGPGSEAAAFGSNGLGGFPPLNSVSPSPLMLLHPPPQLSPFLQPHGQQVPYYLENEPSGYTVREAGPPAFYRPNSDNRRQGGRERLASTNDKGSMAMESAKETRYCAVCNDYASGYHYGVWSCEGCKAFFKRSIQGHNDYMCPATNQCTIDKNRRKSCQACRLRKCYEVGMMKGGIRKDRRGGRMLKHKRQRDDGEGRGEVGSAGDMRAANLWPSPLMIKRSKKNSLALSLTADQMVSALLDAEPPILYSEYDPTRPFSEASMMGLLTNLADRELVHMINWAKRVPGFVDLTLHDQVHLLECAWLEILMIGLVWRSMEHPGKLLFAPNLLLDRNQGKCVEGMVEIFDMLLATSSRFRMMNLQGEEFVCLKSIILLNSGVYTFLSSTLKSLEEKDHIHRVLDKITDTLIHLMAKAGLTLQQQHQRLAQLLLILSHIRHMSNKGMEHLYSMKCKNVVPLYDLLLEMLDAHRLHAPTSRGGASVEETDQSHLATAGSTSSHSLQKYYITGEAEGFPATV
In short: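 VM7Luc4E2; 4xERE-luciferase; 0.1 nM E2 final; 22 h co-incubation, 37C; ONE-Glo luminescence after 30 min at room temperature.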

[4] = qHTS assay to identify small molecule HDAC inhibitors (AID 1259364); details: HCT-116 HDAC-Glo I/II luminescence, 2 h; series mostly up to 92.4 µM;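 also: wild-type HCT-116 cells with endogenous class I/II HDAC activity; top concentration of the series differs between compounds; nearly all actives have a fitted effect of over 45% in size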
In short: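 Relative class I and II HDAC activity is taken from the luminogenic signal in HCT-116 cells, with compound exposure 2 hr and reagent development 30 min at room temperature.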

[5] = qHTS assay to identify small molecule HDAC inhibitors - cell viability counter screen (AID 1259365); details: HCT-116 viability, CellTiter-Glo ATP luminescence, 2 h; series mostly up to 92.4 µM; also: nearly all actives have a fitted effect of over 50% in size
In short: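 Wild-type HCT-116 cells were seeded at 1,500 per well, incubated overnight at 37 C, then exposed to compounds in DMSO for 2hr. Viability was read by CellTiter-Glo luminescence after 30min at room temperature.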

[6] = qHTS assay to identify small molecule agonists of the sonic hedgehog signaling (Shh) pathway - cell viability counter screen (AID 1259366); details: NIH/3T3 Gli1-Luc viability, CellTiter-Fluor, 24 h; series mostly up to 92.4 µM; also: nearly all actives have a fitted effect of over 50% in size; also: potency is read from the fitted curve at half-maximal effect
In short: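 NIH/3T3-derived 3T3 Gli1-Luc cells (stable Gli1-responsive firefly luciferase reporter) were seeded, rested 4 hr at 37 C/5% CO2, then exposed to compounds in DMSO for 24 hr; viability was read by CellTiter-Fluor fluorescence in the same wells.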

[7] = qHTS assay to identify small molecule antagonists of the sonic hedgehog signaling (Shh) pathway - cell viability counter screen (AID 1259367); details: NIH/3T3 Gli1-Luc viability, CellTiter-Fluor, 24 h; series mostly up to 92.4 µM; also: nearly all actives have a fitted effect of over 55% in size; also: potency is read from the fitted curve at half-maximal effect
In short: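 NIH/3T3-derived Gli1-Luc reporter cells, 2,000/well, plated 4 hr before compound addition, then stimulated with conditioned medium for 24 hr at 37C. Viability measured in the same wells by CellTiter-Fluor fluorescence, reagent added at 23 hr for 1 hr.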

[8] = qHTS assay to identify small molecule agonists of the sonic hedgehog signaling (Shh) pathway (AID 1259368; calls by dose curve; also: nearly all actives have a fitted effect of over 15% in size); details: NIH/3T3 Gli1-Luc reporter, luciferase, 24 h; series mostly up to 92.4 µM
In short: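 Mouse fibroblast (NIH/3T3) reporter cells with stably integrated Gli1-Luc were treated 24 hr with compound; firefly luciferase luminescence served as the read-out.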

[9] = qHTS assay to identify small molecule phospholipidosis (PLD) inducers (AID 1259344; active = well fitted curve in the direction sought with a large enough effect; an effect the other way counts as inactive or inconclusive); details: HepG2 phospholipidosis, LipidTOX Red imaging, 24 h; series mostly up to 38.3 µM
In short: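 HepG2 cells, 900/well, treated with compound plus LipidTOX Red for 24 h at 37 C; amiodarone positive and DMSO negative controls. Fixed with paraformaldehyde/Hoechst, then high-content imaging scored LipidTOX pit count and integrated intensity per well and per cell.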

[10] = biological target: Androgen receptor (Homo sapiens) (UniProt P10275); assay: qHTS assay to identify small molecule antagonists of the androgen receptor (AR) signaling pathway using the MDA cell line in the presence of 0.5 nM R1881 (AID 1259243); details: MDA-kb2 MMTV-luciferase, R1881 0.5 nM, 16 h; series mostly up to 92.4 µM; also: potency is read from the fitted curve at half-maximal effect; nearly all actives have a fitted effect of over 50% in size
Chain of Androgen receptor (Homo sapiens) (P10275 whole entry, looked up): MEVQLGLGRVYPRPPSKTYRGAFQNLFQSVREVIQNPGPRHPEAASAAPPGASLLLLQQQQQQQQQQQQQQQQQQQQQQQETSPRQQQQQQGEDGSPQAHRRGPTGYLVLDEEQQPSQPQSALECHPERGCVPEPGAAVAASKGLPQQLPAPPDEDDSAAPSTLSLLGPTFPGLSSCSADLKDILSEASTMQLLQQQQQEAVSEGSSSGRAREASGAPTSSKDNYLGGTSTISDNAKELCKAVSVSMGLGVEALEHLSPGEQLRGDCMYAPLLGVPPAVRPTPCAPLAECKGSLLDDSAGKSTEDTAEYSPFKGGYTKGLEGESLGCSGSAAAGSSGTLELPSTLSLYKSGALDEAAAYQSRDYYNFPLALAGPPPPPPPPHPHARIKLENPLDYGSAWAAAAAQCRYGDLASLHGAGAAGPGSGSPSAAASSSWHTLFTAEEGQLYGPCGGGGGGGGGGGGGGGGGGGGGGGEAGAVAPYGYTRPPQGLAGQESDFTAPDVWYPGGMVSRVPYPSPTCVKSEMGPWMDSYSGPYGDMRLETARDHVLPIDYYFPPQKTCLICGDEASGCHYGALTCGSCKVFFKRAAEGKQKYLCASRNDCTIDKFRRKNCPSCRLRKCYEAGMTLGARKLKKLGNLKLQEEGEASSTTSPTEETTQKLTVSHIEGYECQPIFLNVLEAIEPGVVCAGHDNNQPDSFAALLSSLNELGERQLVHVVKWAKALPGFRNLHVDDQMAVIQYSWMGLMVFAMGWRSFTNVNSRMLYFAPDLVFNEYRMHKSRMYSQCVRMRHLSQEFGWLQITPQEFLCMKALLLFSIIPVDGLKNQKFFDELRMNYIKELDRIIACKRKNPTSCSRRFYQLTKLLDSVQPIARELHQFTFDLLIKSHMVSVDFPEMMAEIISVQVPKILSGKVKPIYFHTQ
In short: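 We exposed MDA-kb2 cells to compounds under 0.5 nM R1881 stimulation for 16 hr at 37C and quantified MMTV-driven luciferase by luminescence.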

Measured: Potency

Cc1cccc([N+](=O)[O-])c1C(=O)O
not listed: [9] | [10]
inactive: all other assays above

CC(=O)C1=C(C)[C@@H]2C[C@@]3(C1)[C@H](C)CC[C@H]3C2(C)C
not listed: [9] | [10]
inactive: all other assays above

COc1ccc(CCN(C)CCCC(C#N)(c2ccc(OC)c(OC)c2)C(C)C)cc1OC (stereo unspecified)
inactive: [9]

CCN(CC)c1ccc2c(C)cc(=O)oc2c1
inactive: [2] | [3] | [4] | [5] | [8]

Cc1occc(=O)c1OC(=O)C(C)C
not listed: [3] | [9] | [10]
inactive: all other assays above

Cc1c2oc3c(C)ccc(C(=O)N[C@@H]4C(=O)N[C@H](C(C)C)C(=O)N5CCC[C@H]5C(=O)N(C)CC(=O)N(C)[C@@H](C(C)C)C(=O)O[C@@H]4C)c3nc-2c(C(=O)N[C@@H]2C(=O)N[C@H](C(C)C)C(=O)N3CCC[C@H]3C(=O)N(C)CC(=O)N(C)[C@@H](C(C)C)C(=O)O[C@@H]2C)c(N)c1=O (I: T[dV]P[Sar][NMeV] / II: T[dV]P[Sar][NMeV]; ester I:1-I:C, II:1-II:C; linker I:N-II:N via Actinocin(9to1))
active: [1] 26.6 µM | [10] 26.6 nM and 9.4 nM | [3] 23.7 nM and 53.1 nM | [6] 42.1 nM and 168 nM | [7] 42.1 nM and 119 nM
inactive: [9] | [4] | [5] | [8]

CC(C)CCCCCCc1ccc(O)cc1
55.4 µM (active) and inactive: [7]
active: [6] 62.2 µM
5.54 µM (active) and inactive: [3]
inactive: [9] | [4] | [8]
6.98 µM (active) and inactive: [2]

CCC(=O)/C=C/C1C(C)=CCCC1(C)C (stereo unspecified)
not listed: [3] | [9] | [10]
inactive: all other assays above

Cc1cccc2n[nH]nc12
not listed: [3] | [9] | [10]
inactive: all other assays above

O=C1CC2(CCCC2)CC(=O)N1CCCCN1CCN(c2ncccn2)CC1
not listed: [3] | [9] | [10]
inactive: all other assays above
